Measurements taken from PubChem BioAssay.
Calls of active or inactive are those of the source. Unless noted, how the calls were made is not given here.

Tests used:
[1] = resazurin metabolic signal in HepG2 cells – cell-based, resazurin fluorescence, 24 h, PK04 Diversity Set, profiling panel (AID 1172); conditions: HepG2 viability, higher = more signal
[2] = budding yeast growth changes without added modifier – OD600, strain BY4716, 24 h, basal condition, primary screen (AID 1173); conditions: S. cerevisiae BY4716 growth, OD600, 24 h; higher = more signal, called active from +8 up or from −8 down
[3] = viability profiling in MM1S myeloma cells – cell-based, resazurin fluorescence, basal, 24 h, PK04 Diversity Set, profiling panel (AID 1174); conditions: higher = more signal, called active from +8 up or from −8 down;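 further: MM1S multiple myeloma cell line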
[4] = molecular target: Dihydroorotate dehydrogenase (quinone), mitochondrial (Plasmodium falciparum (isolate 3D7)) (UniProt Q08210); experiment: inhibition of P. falciparum DHODH – biochemical, C-terminal His tag, absorbance 600 nm, primary screen (AID 1175); conditions: PfDHODH enzyme, DCIP absorbance 600 nm; higher = more signal, called active from +8 up or from −8 down;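 further: recombinant parasite enzyme with a five histidine tag at its C terminus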
Sequence of Dihydroorotate dehydrogenase (quinone), mitochondrial (Plasmodium falciparum (isolate 3D7)) (Q08210 whole entry, looked up): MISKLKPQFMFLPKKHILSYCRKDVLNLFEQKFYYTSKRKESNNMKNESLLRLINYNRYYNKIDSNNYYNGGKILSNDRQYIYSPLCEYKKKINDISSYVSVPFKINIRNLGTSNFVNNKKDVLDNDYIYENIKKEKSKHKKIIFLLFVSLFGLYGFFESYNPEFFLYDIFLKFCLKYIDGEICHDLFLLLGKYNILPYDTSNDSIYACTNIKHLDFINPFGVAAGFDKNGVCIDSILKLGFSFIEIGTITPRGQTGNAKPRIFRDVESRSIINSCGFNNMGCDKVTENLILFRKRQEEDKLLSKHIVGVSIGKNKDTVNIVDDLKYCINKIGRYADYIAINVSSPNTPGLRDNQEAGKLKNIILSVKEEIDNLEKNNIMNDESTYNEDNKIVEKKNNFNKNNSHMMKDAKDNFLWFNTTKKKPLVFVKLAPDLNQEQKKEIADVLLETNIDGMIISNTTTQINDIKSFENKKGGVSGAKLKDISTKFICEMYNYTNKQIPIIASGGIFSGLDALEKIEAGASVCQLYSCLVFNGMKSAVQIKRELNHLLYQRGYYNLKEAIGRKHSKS

[5] = inhibition of PAO1 biofilm formation – strain PAO1, LB-PBS medium, absorbance 600 nm, primary screen (AID 1176); conditions: P. aeruginosa PAO1 growth/biofilm, A600, 12 h; higher = more signal
[6] = growth modulation of vineyard yeast isolate – strain RM11-1a, OD600, basal, 24 h, primary screen (AID 1177);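 further: cultures grown under basal conditions with no added stressor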; conditions: S. cerevisiae RM11-1a growth, OD600, 24 h; higher = more signal, called active from +8 up or from −8 down
[7] = growth of efflux-deficient E. coli DRC39 – strain DRC39, OD650, 24 h, E. coli filamentation inducers, primary screen (AID 1178);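 further: growth measured as culture turbidity by optical density at 650 nm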; conditions: E. coli DRC39 acrAB, higher = more signal, called active from +8 up or from −8 down
[8] = growth of efflux-deficient E. coli DRC39 – strain DRC39, OD650, 48 h, E. coli filamentation inducers, primary screen (AID 1179);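 further: screen aims at cell division blockers that make cells filament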; conditions: E. coli DRC39 delta-acrAB growth, higher = more signal, called active from +8 up or from −8 down
[9] = viability profiling in RPMI8226 myeloma cells – cell-based, resazurin fluorescence, basal, 24 h, PK04 Diversity Set, profiling panel (AID 1180); conditions: higher = more signal;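 further: RPMI8826 multiple myeloma cell line at 5000 cells per well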
[10] = molecular target: E3 ubiquitin-protein ligase XIAP (Homo sapiens) (UniProt P98170); experiment: small molecules binding XIAP protein – biophysical, small-molecule microarray, fluorescence 635 nm, primary screen (AID 1181); conditions: higher = more signal;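 further: score merges 667 nm emission and signal to noise over triplicate slides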
Sequence of E3 ubiquitin-protein ligase XIAP (Homo sapiens) (P98170 whole entry, looked up, the tested form may be a part): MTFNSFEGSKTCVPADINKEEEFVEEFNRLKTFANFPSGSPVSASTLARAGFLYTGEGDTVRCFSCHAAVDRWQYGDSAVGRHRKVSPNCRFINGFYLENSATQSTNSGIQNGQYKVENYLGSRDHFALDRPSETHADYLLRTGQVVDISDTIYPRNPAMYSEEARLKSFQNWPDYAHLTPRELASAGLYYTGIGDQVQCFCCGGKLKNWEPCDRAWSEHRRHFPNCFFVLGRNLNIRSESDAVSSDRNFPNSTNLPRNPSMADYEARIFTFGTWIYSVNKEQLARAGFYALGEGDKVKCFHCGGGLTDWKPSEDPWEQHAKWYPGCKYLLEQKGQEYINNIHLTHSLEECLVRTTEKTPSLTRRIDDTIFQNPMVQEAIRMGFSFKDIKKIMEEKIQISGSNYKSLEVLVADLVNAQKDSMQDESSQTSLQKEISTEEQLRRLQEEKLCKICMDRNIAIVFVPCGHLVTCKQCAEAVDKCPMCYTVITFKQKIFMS

[11] = tested on: XIP peptide (Xip251-270) binding; experiment: XIP fragment 251-270 binding compounds – biochemical, small-molecule microarray, fluorescence 635/667 nm, 0.1 µg/mL protein, primary screen (AID 1182); conditions: fluorescent protein binding, 635 nm, higher = more signal, called active from +8 up or from −8 down
XIP peptide (Xip251-270) = experiment: compounds binding XIP fragment 251-270 – biochemical, small-molecule microarray, fluorescence 635/667 nm, 0.5 µg/mL protein, primary screen (AID 1183); conditions: fluorescence 635 nm, higher = more signal
[12] = blood-stage malaria parasite viability loss – strain 3D7, DAPI fluorescence, 100 nL, primary screen (AID 1184);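 further: parasites grown inside human red blood cells in medium with human serum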; conditions: P. falciparum 3D7 growth, 3 d, higher = more signal
[13] = molecular target: Homeobox protein Hox-A13 (Mus musculus) (UniProt Q62424); experiment: disruptors of Hoxa13 oligonucleotide interaction – biochemical, fluorescence polarization, labeled oligonucleotide, primary screen (AID 1185); conditions: Hoxa13:DNA binding, 15 min, higher = more signal, called active from +8 up or from −8 down
Sequence of Homeobox protein Hox-A13 (Mus musculus) (Q62424 whole entry, looked up): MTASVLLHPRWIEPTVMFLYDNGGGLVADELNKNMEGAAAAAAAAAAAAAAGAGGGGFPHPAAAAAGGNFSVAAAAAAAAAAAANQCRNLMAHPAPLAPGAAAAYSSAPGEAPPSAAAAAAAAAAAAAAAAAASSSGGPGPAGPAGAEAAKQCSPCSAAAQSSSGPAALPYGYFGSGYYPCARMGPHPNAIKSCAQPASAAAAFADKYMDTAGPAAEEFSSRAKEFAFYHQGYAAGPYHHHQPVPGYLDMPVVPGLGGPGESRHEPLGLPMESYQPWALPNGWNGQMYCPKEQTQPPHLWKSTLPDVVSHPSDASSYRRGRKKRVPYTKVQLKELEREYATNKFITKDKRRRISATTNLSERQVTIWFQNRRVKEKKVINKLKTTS

[14] = blockers of DNA damage checkpoint Chk1 activation – imaging, HeLa, hydroxyurea, phospho-Chk1 antibody, percent positive cells, primary screen (AID 1186); conditions: hydroxyurea-induced phospho-Chk1 immunofluorescence imaging, higher = more signal
[15] = blockers of DNA damage checkpoint Chk1 activation – imaging, HeLa, hydroxyurea, phospho-Chk1 nuclear intensity, primary screen (AID 1187); conditions: hydroxyurea-induced phospho-Chk1 immunofluorescence imaging, higher = more signal

SMILES	z-score [1]	z-score [2]	z-score [3]	composite z-score [4]	z-score [5]	z-score [6]	z-score [7]	z-score [8]	z-score [9]	composite z-score [10]	composite z-score [11]	composite z-score (XIP peptide (Xip251-270))	z-score [12]	z-score [13]	z-score [14]	z-score [15]
O=C1C2C=CC(C(O)Cc3ccccc3)N(n3cnnc3)C2C(=O)N1Cc1ccccc1 (centres undefined)	-0.957	0.341 (inactive)	-1.04 (inactive)	0.293 (inactive)	-0.253 (inactive)	0.656 (inactive)	-1.08 (inactive)	-1.13 (inactive)	-1.05	0.0328	-0.139 (inactive)	0.686	-1.29	-3.18 (inactive)	-0.179 (inactive)	-0.472 (inactive)
CC(C)NC(=O)[C@@]1(c2ccc([N+](=O)[O-])cc2)CC(=O)N(C2CCCCC2)[C@@H]1c1ccc(CO)cc1I	-0.752	-0.148 (inactive)	0.507 (inactive)	0.968 (inactive)	-0.0469 (inactive)	1.4 (inactive)	0.543 (inactive)	0.0026 (inactive)	0.636	-0.177	0.46 (inactive)	0.697	-1.63	-4.64 (inactive)	0.1 (inactive)	0.635 (inactive)
C[N+](C)(C)CCCCCCNC(=O)[C@@H]1C[C@@H]2C(=O)N[C@@H](Cc3ccccc3)C(=O)N2[C@@H]1c1cccc(OCCO)c1	0.844	-0.393 (inactive)	0.328 (inactive)	-0.0631 (inactive)	-0.27 (inactive)	0.153 (inactive)	1.14 (inactive)	1.35 (inactive)	0.755	0.0905	0.694 (inactive)	0.814	-0.145	-4.83 (inactive)	-0.362 (inactive)	-0.398 (inactive)
C=CCOC(=O)[C@H]1[C@@H]2C(=O)O[C@@H](c3ccccc3)[C@@H](c3ccccc3)N2[C@@H](c2ccc(OCCOC(=O)[C@H]3C[C@H]4C(=O)N[C@@H](CCCCN(C)C)C(=O)N4[C@H]3c3ccc(O)cc3)cc2)[C@]12C(=O)Nc1ccc(I)cc12	0.0141	-0.526 (inactive)	-0.934 (inactive)	0.341 (inactive)	0.739 (inactive)	-0.0228 (inactive)	-0.624 (inactive)	-1.24 (inactive)	-0.973	-0.0819	0.768 (inactive)	0.791	-0.193	-4.89 (inactive)	0.622 (inactive)	-0.163 (inactive)
COC(=O)c1c(CC[C@@H](CO)NC(=O)NCCn2cc(C3(O)CCCC3)nn2)oc(C(C)=O)c1C(=O)OC	-0.777	-0.394 (inactive)	-0.691 (inactive)	-0.35 (inactive)	0.173 (inactive)	-0.77 (inactive)	-0.426 (inactive)	-0.828 (inactive)	-0.581	-0.0343	0.333 (inactive)	-0.0213	-0.72	-1.9 (inactive)	0.0528 (inactive)	-0.0849 (inactive)
COc1ccc(C#Cc2ccc3c(c2)[C@]2(C(=O)N3)[C@H](c3ccccc3OCCO)N3[C@H](c4ccccc4)[C@H](c4ccccc4)OC(=O)[C@H]3[C@@H]2C(=O)Nc2nc3ccccc3s2)cc1	-0.927	1.35 (inactive)	-0.545 (inactive)	-30.7 (active)	2.77 (inactive)	2.93 (inactive)	0.0225 (inactive)	0.132 (inactive)	-1.76	0.0471	0.881 (inactive)	0.68	-1.9	2.72 (inactive)	0.165 (inactive)	0.265 (inactive)
CN(C)CCCC[C@@H]1NC(=O)[C@H]2C[C@@H](C(=O)NCCCCCCN)[C@@H](c3ccc(O)cc3)N2C1=O	-0.24	-0.343 (inactive)	0.696 (inactive)	-1.31 (inactive)	-0.338 (inactive)	0.578 (inactive)	0.332 (inactive)	0.458 (inactive)	0.683	0.121	1.38 (inactive)	0.785	-0.135	-1.16 (inactive)	0.323 (inactive)	0.362 (inactive)
COc1ccc(C(=O)Nc2ccc(CN3C(=O)[C@]4(O[C@H](CCO)[C@@H]([Si](C)(C)c5ccc(OC)cc5)[C@@H]4C)c4ccccc43)cc2)cc1	-5.44	-3.84 (inactive)	-9.1 (active)	0.132 (inactive)	2.16 (inactive)	4.35 (inactive)	0.65 (inactive)	-0.416 (inactive)	-6.25	0.0623	2.8 (inactive)	0.618	-2.82	-0.677 (inactive)	-0.02 (inactive)	0.458 (inactive)
O=C(NCCN1CCOCC1)C1N=C(c2ccc(OCCCO)cc2)N(c2ccccc2)O1 (centres undefined)	-0.154	0.554 (inactive)	0.602 (inactive)	0.301 (inactive)	-0.978 (inactive)	-0.377 (inactive)	0.149 (inactive)	0.116 (inactive)	0.385	0.172	2.46 (inactive)	0.738	-0.122	-1.6 (inactive)	-0.227 (inactive)	-0.0873 (inactive)
